Results taken from ChEMBL document CHEMBL2218924, “A broad activity screen in support of a chemogenomic map for kinase signalling research and drug discovery” (Biochem J, 2013).

Legend:
[1] = target: Death-associated protein kinase 1 (Homo sapiens) (UniProt P53355); details: at 10 µM
[2] = target: Death-associated protein kinase 2 (Homo sapiens) (UniProt Q9UIK4); details: at 1 µM
[3] = target: Death-associated protein kinase 2 (Homo sapiens) (UniProt Q9UIK4); details: at 10 µM
[4] = target: T1, Serine/threonine-protein kinase DCLK2 (Homo sapiens) (UniProt Q8N568); details: at 1 µM
T1 sequence (whole entry): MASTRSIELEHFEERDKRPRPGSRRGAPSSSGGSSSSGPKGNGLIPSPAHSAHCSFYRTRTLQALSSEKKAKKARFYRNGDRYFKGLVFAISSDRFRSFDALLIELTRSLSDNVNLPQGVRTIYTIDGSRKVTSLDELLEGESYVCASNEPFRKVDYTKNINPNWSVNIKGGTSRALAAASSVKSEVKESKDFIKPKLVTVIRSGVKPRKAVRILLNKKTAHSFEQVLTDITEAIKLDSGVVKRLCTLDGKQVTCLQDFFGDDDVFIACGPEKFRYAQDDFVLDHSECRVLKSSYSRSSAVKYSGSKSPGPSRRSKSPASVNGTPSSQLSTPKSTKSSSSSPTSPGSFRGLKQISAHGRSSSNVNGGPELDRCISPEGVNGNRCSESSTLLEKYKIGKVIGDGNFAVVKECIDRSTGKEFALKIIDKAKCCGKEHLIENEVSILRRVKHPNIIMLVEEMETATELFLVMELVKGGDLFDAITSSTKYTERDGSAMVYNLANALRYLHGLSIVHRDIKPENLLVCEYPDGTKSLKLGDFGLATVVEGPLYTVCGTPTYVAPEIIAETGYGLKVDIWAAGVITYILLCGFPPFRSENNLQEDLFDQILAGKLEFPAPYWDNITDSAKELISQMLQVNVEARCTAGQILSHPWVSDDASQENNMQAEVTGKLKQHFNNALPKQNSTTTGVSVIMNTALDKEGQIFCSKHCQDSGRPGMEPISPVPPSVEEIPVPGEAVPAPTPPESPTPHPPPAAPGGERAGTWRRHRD

[5] = target: T1, Serine/threonine-protein kinase DCLK2 (Homo sapiens); details: at 10 µM
[6] = target: T2, Discoidin domain-containing receptor 2 (Homo sapiens) (UniProt Q16832); details: at 1 µM
T2 sequence (whole entry): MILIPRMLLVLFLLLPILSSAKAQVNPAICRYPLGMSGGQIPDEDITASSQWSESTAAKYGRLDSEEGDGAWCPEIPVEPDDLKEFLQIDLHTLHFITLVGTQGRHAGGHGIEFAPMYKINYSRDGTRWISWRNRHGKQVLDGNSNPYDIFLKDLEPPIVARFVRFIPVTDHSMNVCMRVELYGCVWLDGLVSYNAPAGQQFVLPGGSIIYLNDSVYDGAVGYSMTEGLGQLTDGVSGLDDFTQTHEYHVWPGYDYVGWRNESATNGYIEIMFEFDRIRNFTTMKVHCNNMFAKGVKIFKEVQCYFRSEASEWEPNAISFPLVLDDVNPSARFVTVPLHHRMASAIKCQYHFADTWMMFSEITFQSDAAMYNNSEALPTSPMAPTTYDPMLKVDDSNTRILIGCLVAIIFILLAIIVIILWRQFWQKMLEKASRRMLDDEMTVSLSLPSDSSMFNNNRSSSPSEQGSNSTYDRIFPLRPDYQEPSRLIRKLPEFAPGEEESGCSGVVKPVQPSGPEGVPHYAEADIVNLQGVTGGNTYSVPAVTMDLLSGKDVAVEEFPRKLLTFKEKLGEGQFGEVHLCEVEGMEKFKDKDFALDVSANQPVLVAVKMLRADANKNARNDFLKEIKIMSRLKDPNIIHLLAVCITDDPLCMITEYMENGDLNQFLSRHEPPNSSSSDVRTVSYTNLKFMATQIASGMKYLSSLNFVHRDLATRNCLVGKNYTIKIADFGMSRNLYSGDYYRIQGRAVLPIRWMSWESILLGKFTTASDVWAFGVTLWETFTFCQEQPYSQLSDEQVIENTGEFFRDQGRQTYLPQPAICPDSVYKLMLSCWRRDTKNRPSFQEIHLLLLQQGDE

[7] = target: T2, Discoidin domain-containing receptor 2 (Homo sapiens); details: at 10 µM
[8] = target: T3, Myotonin-protein kinase (Homo sapiens) (UniProt Q09013); details: at 1 µM
T3 sequence (whole entry): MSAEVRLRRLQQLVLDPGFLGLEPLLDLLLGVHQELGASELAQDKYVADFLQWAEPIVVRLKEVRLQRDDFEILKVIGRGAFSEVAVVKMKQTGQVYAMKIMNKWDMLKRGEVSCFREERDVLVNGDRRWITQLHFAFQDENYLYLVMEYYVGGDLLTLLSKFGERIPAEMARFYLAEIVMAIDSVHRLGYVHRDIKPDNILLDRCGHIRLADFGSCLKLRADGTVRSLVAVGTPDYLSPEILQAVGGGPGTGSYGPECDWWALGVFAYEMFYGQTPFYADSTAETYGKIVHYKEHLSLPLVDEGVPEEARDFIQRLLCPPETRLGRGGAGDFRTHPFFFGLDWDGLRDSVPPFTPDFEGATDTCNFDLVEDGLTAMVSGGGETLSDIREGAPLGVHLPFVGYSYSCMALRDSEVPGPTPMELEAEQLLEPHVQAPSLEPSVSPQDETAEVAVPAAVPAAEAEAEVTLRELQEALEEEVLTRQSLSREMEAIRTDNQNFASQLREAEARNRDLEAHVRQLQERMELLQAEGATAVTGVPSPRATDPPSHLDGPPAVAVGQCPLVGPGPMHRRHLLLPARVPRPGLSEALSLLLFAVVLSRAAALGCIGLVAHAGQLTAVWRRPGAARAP

[9] = target: T3, Myotonin-protein kinase (Homo sapiens); details: at 10 µM
[10] = target: T4, Serine/threonine-protein kinase 17A (Homo sapiens) (UniProt Q9UEE5); details: at 1 µM
T4 sequence (whole entry): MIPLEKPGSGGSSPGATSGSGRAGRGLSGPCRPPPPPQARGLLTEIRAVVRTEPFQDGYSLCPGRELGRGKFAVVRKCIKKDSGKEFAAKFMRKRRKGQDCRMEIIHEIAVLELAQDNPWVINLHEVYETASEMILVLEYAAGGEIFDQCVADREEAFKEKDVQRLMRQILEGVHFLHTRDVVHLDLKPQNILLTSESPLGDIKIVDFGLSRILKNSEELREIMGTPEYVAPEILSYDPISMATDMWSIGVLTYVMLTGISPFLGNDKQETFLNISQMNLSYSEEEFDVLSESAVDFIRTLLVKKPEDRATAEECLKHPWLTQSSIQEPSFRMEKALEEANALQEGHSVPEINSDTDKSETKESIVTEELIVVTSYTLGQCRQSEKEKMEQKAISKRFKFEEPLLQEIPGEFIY

[11] = target: T4, Serine/threonine-protein kinase 17A (Homo sapiens); details: at 10 µM
[12] = target: T5, Dual specificity tyrosine-phosphorylation-regulated kinase 2 (Homo sapiens) (UniProt Q92630); details: at 1 µM
T5 sequence (whole entry): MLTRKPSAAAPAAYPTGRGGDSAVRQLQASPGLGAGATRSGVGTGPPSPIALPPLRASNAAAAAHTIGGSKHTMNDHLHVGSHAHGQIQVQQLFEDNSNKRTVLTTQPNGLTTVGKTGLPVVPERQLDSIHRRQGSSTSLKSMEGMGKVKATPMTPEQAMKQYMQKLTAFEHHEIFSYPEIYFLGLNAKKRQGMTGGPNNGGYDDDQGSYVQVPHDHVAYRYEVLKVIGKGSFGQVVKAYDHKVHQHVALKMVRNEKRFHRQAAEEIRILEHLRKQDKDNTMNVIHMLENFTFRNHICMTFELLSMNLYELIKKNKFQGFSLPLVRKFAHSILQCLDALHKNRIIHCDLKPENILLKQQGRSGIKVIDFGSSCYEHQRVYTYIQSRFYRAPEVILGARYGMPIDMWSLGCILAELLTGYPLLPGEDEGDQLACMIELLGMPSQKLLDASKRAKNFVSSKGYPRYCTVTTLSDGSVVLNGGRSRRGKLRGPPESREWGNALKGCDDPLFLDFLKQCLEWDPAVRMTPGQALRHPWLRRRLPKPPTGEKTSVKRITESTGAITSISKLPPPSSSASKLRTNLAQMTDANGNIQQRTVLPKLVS

[13] = target: T5, Dual specificity tyrosine-phosphorylation-regulated kinase 2 (Homo sapiens); details: at 10 µM
[14] = target: Epidermal growth factor receptor (Homo sapiens) (UniProt P00533); details: at 1 µM
Chain of Epidermal growth factor receptor (Homo sapiens) (P00533 whole entry): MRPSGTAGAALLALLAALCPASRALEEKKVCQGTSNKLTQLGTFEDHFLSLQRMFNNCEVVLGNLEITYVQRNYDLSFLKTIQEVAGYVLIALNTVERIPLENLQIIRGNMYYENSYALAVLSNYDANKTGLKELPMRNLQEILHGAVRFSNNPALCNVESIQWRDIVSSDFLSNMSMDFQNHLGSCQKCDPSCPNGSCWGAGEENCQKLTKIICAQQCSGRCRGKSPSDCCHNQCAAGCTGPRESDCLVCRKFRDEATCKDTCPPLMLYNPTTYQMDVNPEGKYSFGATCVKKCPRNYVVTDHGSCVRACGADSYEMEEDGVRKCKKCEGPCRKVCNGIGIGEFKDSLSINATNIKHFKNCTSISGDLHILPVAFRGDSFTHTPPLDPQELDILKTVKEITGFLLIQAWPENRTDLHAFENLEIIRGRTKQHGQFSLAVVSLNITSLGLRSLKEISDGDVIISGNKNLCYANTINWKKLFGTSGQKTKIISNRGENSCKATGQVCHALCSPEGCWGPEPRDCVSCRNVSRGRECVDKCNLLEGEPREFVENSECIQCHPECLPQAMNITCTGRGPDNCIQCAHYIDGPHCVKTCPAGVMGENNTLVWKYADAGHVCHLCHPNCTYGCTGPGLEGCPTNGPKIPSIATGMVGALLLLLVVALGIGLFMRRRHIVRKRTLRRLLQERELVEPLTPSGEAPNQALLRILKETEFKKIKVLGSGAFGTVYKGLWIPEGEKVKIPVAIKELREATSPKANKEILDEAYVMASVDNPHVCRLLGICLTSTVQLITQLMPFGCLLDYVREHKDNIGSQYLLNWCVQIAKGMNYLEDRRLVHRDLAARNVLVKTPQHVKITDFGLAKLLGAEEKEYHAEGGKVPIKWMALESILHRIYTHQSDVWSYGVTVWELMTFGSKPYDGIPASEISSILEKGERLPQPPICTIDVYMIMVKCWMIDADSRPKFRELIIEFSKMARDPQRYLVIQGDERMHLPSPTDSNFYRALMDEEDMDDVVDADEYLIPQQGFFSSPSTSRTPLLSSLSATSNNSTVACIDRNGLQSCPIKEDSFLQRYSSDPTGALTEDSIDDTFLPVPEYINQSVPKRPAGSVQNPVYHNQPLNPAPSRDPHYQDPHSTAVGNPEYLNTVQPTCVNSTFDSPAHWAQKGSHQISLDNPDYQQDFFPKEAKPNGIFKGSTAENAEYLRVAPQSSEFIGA

[15] = target: Epidermal growth factor receptor (Homo sapiens) (UniProt P00533); details: at 10 µM
[16] = target: T6, Ephrin type-A receptor 1 (Homo sapiens) (UniProt P21709); details: at 1 µM
T6 sequence (whole entry): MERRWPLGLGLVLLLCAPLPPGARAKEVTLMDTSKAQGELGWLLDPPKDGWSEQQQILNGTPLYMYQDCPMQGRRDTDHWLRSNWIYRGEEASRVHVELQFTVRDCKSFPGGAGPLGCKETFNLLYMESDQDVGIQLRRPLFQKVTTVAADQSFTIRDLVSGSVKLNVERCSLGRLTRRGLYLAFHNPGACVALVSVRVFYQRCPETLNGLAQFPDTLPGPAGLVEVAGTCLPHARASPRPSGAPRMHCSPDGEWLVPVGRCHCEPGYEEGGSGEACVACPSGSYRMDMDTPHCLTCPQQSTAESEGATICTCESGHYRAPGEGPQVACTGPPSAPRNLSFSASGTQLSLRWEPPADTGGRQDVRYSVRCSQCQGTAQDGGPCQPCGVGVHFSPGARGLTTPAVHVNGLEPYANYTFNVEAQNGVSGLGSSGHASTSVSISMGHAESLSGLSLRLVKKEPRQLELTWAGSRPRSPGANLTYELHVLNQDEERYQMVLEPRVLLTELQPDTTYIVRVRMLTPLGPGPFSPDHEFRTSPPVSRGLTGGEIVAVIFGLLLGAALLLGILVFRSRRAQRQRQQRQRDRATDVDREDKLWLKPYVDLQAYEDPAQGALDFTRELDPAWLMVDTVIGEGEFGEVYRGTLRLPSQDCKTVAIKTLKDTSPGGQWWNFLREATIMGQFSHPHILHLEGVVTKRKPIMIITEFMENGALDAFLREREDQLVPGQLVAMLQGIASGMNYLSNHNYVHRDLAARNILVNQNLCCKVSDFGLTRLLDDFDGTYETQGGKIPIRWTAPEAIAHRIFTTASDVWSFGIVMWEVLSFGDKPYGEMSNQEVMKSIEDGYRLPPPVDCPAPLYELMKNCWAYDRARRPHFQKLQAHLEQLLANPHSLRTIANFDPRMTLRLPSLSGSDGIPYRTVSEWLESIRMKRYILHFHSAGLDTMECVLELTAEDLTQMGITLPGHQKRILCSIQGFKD

[17] = target: T6, Ephrin type-A receptor 1 (Homo sapiens); details: at 10 µM
[18] = target: Ephrin type-A receptor 2 (Homo sapiens) (UniProt P29317); details: at 1 µM
Chain of Ephrin type-A receptor 2 (Homo sapiens) (P29317 whole entry): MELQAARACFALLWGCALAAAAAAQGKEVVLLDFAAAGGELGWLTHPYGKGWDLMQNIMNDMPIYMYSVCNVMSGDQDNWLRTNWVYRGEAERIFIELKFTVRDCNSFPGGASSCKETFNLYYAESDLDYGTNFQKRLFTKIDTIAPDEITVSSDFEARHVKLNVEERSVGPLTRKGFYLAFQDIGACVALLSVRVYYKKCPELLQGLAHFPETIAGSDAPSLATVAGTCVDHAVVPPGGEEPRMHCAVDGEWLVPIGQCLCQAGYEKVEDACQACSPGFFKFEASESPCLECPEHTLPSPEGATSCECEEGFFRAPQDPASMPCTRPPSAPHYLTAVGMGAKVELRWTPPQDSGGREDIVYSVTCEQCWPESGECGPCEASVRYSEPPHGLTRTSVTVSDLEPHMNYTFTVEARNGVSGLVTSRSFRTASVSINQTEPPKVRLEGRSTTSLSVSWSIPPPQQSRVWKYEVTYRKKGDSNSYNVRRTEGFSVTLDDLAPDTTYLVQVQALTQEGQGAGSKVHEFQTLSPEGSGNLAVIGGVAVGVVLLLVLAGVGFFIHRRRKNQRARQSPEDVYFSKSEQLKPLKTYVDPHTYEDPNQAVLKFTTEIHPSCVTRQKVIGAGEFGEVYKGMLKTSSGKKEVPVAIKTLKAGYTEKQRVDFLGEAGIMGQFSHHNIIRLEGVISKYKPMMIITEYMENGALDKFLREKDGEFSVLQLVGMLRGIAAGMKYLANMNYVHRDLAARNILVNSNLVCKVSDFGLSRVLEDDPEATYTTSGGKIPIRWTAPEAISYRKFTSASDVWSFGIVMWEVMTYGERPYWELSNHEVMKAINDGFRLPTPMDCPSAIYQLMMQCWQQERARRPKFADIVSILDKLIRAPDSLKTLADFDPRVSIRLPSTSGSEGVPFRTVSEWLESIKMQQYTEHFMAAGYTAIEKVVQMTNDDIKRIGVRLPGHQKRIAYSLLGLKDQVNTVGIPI

[19] = target: Ephrin type-A receptor 2 (Homo sapiens) (UniProt P29317); details: at 10 µM
[20] = target: T7, Ephrin type-A receptor 3 (Homo sapiens) (UniProt P29320); details: at 1 µM
T7 sequence (whole entry): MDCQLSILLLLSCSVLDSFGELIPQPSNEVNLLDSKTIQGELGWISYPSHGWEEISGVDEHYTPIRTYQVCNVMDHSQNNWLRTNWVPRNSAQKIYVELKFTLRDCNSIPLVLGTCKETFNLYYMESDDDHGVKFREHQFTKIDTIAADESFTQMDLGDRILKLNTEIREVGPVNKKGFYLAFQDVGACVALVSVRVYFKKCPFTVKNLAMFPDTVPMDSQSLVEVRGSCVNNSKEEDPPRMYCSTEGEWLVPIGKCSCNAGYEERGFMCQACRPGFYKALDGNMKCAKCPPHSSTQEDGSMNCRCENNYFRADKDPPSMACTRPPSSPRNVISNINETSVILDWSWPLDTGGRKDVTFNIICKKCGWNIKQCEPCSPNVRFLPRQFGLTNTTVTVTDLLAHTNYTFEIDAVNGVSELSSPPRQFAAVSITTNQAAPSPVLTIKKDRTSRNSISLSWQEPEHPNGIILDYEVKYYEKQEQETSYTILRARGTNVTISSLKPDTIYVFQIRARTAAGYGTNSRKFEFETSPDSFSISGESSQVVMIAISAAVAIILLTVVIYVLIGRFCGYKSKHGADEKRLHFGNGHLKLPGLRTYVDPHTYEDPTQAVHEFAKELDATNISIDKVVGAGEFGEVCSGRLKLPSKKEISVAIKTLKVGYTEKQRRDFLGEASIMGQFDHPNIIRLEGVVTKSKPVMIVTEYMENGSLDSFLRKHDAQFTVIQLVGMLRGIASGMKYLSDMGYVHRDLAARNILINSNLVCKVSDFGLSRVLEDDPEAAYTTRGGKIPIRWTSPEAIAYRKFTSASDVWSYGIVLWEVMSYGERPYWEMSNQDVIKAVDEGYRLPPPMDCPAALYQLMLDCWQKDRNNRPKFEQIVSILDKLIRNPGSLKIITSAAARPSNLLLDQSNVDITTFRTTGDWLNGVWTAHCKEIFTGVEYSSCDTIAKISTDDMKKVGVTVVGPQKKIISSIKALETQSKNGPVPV

Chain of Death-associated protein kinase 1 (Homo sapiens) (P53355 whole entry, looked up): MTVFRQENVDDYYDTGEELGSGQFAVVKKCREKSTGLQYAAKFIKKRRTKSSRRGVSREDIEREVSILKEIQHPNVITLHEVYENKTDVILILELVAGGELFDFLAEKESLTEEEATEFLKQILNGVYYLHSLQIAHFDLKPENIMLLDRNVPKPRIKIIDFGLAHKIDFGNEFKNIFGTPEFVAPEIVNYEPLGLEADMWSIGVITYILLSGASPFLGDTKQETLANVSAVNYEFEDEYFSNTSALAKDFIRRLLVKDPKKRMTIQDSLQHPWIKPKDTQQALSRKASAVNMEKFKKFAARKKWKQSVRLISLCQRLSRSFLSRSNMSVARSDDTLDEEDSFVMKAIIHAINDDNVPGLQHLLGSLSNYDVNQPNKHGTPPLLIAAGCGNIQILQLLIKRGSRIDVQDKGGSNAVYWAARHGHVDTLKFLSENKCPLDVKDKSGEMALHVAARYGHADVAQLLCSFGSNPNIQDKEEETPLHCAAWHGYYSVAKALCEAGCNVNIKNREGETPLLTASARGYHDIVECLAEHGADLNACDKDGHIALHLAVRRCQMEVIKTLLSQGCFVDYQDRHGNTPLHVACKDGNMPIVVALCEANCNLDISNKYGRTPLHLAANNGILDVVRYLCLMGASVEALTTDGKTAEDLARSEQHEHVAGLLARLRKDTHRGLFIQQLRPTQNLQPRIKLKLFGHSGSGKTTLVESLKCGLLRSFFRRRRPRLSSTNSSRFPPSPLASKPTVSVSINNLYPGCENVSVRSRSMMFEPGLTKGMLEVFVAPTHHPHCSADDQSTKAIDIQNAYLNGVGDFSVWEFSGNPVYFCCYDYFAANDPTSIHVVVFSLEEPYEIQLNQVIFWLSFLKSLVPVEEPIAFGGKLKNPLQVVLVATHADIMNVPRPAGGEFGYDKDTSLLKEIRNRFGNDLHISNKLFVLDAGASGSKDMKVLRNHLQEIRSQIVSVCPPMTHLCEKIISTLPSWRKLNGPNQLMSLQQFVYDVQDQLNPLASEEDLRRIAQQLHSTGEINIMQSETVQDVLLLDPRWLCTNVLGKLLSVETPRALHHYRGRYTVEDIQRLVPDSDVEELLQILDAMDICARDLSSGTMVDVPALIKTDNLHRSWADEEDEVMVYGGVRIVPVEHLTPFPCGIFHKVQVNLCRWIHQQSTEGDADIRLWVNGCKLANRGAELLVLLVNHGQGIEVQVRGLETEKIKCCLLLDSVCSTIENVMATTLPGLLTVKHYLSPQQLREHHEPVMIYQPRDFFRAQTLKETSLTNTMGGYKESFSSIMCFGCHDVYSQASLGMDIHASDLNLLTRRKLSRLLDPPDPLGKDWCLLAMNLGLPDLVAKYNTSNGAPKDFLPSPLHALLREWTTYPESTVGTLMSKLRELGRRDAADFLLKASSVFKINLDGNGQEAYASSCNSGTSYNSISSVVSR
Chain of Death-associated protein kinase 2 (Homo sapiens) (Q9UIK4 whole entry, looked up): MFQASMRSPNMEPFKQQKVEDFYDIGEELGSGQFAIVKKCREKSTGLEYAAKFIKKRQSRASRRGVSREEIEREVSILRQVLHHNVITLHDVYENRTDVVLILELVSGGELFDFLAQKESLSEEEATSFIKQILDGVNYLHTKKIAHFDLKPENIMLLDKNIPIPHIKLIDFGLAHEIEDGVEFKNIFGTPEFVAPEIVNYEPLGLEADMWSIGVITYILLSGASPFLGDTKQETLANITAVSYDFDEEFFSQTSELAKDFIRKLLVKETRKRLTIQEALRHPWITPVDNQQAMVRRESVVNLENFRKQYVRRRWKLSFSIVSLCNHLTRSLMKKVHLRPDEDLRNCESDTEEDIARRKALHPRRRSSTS

| Structure (SMILES) | residual activity [1] [%] | residual activity [2] [%] | residual activity [3] [%] | residual activity [4] [%] | residual activity [5] [%] | residual activity [6] [%] | residual activity [7] [%] | residual activity [8] [%] | residual activity [9] [%] | residual activity [10] [%] | residual activity [11] [%] | residual activity [12] [%] | residual activity [13] [%] | residual activity [14] [%] | residual activity [15] [%] | residual activity [16] [%] | residual activity [17] [%] | residual activity [18] [%] | residual activity [19] [%] | residual activity [20] [%] |
| --- | --- | --- | --- | --- | --- | --- | --- | --- | --- | --- | --- | --- | --- | --- | --- | --- | --- | --- | --- | --- |
| CC(C)n1cnc2c(NCc3ccccc3)nc(NCCCO)nc21 | 82 | 101 | 92 | 100 | 102 | 87 | 91 | 94 | 87 | 107 | 134 | 99 | 89 | -1 | -2 | 99 | 91 | 102 | 112 | 101 |
| O=C(Nc1cccc(Nc2nccc(Nc3cccc(C(F)(F)F)c3)n2)c1)C1CC1 | 60 | 93 | 68 | 82 | 102 | 79 | 30 | 72 | 125 | 73 | 10 | 95 | 96 | 61 | 19 | 22 | 22 | 79 | 19 | 95 |
| CC[n+]1c(/C=C/N(C)c2ccccc2)n(-c2ccccc2)c2ccc(-c3nc4ccccc4s3)cc21 | 51 | 100 | 99 | 110 | 102 | 116 | 88 | 120 | 121 | 119 | 68 | 99 | 103 | – | – | 100 | 100 | 109 | 90 | 116 |
